Counter-ions that a name gives are not always drawn. ± gives the standard deviation of the averaged measurements.
Tested on: Klebsiella pneumoniae KPC-119
Experiment: percent growth inhibition of drug + antibiotic vs DMSO control; higher = more growth inhibition
Settings: antibiotic (0.125x MIC): gentamicin; 20 µM

Compound	percent growth inhibition [%]
Nc1nc(/C(=C/CC(=O)O)C(=O)N[C@@H]2C(=O)N3C(C(=O)O)=CCS[C@H]23)cs1 [Ceftibuten]	99.37 ± 0.26
CC1COc2c(N3CCN(C)CC3)c(F)cc3c(=O)c(C(=O)O)cn1c23 (stereo unspecified) [Ofloxacin]	99.953 ± 0.055
C/C(=C\C(=O)OCCCCCCCCC(=O)O)C[C@@H]1OC[C@H](C[C@@H]2O[C@H]2[C@@H](C)[C@H](C)O)[C@@H](O)[C@H]1O [Mupirocin]	41.1 ± 2.1
C=CC1=C(C(=O)O)N2C(=O)[C@@H](NC(=O)/C(=N\OCC(=O)O)c3csc(N)n3)[C@H]2SC1 [Cefixime]	97.5 ± 3.4
NCC[C@H](O)C(=O)N[C@@H]1C[C@H](N)[C@@H](O[C@H]2O[C@H](CN)[C@@H](O)[C@H](O)[C@H]2O)[C@H](O)[C@H]1O[C@H]1O[C@H](CO)[C@@H](O)[C@H](N)[C@H]1O [Amikacin hydrate]	99.83 ± 0.21
CCCCC(CC)CNC(=N)NC(=N)NCCCCCCNC(=N)NC(=N)NCC(CC)CCCC (stereo unspecified) [Alexidine dihydrochloride]	99.929 ± 0.046
